Experimental data taken from ChEMBL document CHEMBL1961873, “Compounds: GSK PKIS; Assays: Nanosyn kinase panel” (2012).
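Note: values reported are mean percent inhibition of JAK3.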

Each compound was assayed against T1, Tyrosine-protein kinase JAK3 (Homo sapiens) (UniProt P52333). Details: at 0.1 µM.
T1 sequence (whole entry): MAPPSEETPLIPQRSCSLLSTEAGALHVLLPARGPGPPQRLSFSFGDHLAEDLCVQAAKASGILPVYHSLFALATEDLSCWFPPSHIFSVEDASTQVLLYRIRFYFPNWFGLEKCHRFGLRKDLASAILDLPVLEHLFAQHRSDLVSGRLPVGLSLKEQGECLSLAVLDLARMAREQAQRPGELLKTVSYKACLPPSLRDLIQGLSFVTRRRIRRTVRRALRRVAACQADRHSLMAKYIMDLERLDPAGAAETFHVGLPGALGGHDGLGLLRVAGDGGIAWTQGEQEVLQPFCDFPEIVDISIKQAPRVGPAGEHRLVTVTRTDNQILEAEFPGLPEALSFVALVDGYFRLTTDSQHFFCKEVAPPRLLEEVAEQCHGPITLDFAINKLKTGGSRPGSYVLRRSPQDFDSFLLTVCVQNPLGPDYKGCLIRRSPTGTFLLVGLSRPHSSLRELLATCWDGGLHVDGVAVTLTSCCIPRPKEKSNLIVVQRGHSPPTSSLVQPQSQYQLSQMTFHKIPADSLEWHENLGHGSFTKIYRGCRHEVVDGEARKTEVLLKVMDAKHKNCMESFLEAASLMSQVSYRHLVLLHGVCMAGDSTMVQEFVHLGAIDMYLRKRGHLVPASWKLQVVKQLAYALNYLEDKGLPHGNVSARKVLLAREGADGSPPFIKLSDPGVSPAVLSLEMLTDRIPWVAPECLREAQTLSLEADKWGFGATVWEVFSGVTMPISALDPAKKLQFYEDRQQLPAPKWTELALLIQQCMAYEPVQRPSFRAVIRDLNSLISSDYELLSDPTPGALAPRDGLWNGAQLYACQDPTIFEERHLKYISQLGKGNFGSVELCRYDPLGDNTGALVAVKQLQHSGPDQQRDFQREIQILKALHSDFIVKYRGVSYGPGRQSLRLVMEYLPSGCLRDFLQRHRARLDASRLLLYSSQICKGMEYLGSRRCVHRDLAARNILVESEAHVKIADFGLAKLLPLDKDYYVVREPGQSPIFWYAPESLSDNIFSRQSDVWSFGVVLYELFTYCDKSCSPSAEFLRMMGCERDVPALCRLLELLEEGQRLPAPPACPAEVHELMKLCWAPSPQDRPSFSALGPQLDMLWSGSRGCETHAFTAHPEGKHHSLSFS
`COc1ccc(-c2cc(-c3c[nH]nc3-c3ccccn3)ccn2)cc1` was tested, and the inhibition was -1.18%. In the case of `CCCN(CCS(C)(=O)=O)Cc1ccc(-c2ccc3ncnc(Nc4ccc(OCc5cccc(F)c5)c(Cl)c4)c3c2)o1`, the inhibition is reported as 0.2%. `FC(F)(F)c1cccc(-c2nn3ncccc3c2-c2ccnc(Nc3ccc4c(c3)OCCO4)n2)c1` gave an inhibition of -0.61%. With `CCNC(=O)O[C@H]1CN[C@H](C#Cc2cc3ncnc(Nc4ccc(OCc5cccc(F)c5)c(Cl)c4)c3s2)C1` the inhibition was -1.24%. For `COC(=O)Nc1nc2ccc(S(=O)(=O)c3ccc(NC(=O)Nc4cc(C(F)(F)F)ccc4F)cc3)cc2[nH]1`, the inhibition was -1.12%. In the case of `CC(=O)Nc1cccc(C#Cc2cncnc2Nc2ccc(OCc3cccc(F)c3)c(Cl)c2)c1`, the inhibition is reported as 0.59%. `CCOc1ccc2c(-c3ccnc(Nc4cccc(C(F)(F)F)c4)n3)cnn2n1` showed an inhibition of -1.95%. In the case of `CC(=O)NCc1cccc(C#Cc2cncnc2Nc2ccc(OCc3cccc(F)c3)c(Cl)c2)c1`, the inhibition is reported as -0.21%. Compound `Cc1cccc2c1NC(=O)/C2=N\Nc1ccc(S(N)(=O)=O)cc1` has an inhibition of 0%. In the case of `COc1ccc(-c2nn3ncccc3c2-c2ccnc(Nc3ccc4c(c3)OCCO4)n2)cc1`, the inhibition is reported as -1.66%. `Fc1ccc(-c2cc(-c3c[nH]nc3-c3ccccn3)ccn2)cc1` gave an inhibition of -0.89%. `CCN(CC)S(=O)(=O)c1ccc(OC)c(Nc2ncc(-c3ccccc3)o2)c1` was tested, and the inhibition was -0.47%. In the case of `COc1cccc(-c2c[nH]c3c(N/N=C/c4ccncc4)ncnc23)c1`, the inhibition is reported as 0.32%. With `c1ccc(-c2nc3n(c2-c2ccc4c(c2)OCO4)CCC3)nc1` the inhibition was -0.19%. `COc1cccc(-n2ncc3c(N/N=C/c4ccc(F)cc4)ncnc32)c1` was tested, and the inhibition was -1.52%. `Nc1ncc(-c2cccc(S(N)(=O)=O)c2)c2scc(-c3ccc(F)c(Cl)c3)c12` was tested, and the inhibition was -2.63%. `Cc1ccc2c(-c3ccnc(Nc4ccccc4)n3)c(-c3ccc(F)cc3)nn2n1` gave an inhibition of -0.48%. For `CS(=O)(=O)CCNCc1ccc(-c2ccc3ncnc(Nc4ccc(OCc5ccccc5)c(C(F)(F)F)c4)c3c2)o1`, the inhibition was -4.36%. `NC(=O)c1sc(-n2cnc3ccc(C(F)(F)F)cc32)cc1OCc1ccccc1Br` showed an inhibition of -1.41%. With `CCn1c(-c2nonc2N)nc2ccccc21` the inhibition was -0.66%. `NS(=O)(=O)c1ccc(Nc2ncc(-c3ccccc3)o2)cc1` gave an inhibition of -0.66%. `COc1ccc2[nH]c3c4[nH]c5ccc(OC)cc5c4c4c(c3c2c1)C(=O)NC4=O` gave an inhibition of -1.14%. For `Nc1nc(-c2ccc(F)cc2)c(-c2ccc3ncccc3n2)s1`, the inhibition was -0.98%. In the case of `COc1ccc(CNC(=O)c2ccc(-c3cc(-c4nnc(C)o4)ccc3C)cc2)cc1`, the inhibition is reported as 1.7%. With `O=C(O[C@H]1CN[C@H](C#Cc2cc3ncnc(Nc4ccc(Cc5ccccc5)cc4)c3s2)C1)N1CCOCC1` the inhibition was -2.28%. `N#Cc1c(NC(=O)CN2CCOCC2)sc2c1CCCC2` gave an inhibition of -0.09%. `Cc1cccc(Nc2ncc(-c3ccccc3)o2)c1` was tested, and the inhibition was -0.81%. `O=C(Nc1n[nH]c2cc(-c3ccc(F)cc3)ccc12)C1CC1` gave an inhibition of -0.91%. `COC(=O)c1sc(-n2cnc3cc(OC)c(OC)cc32)cc1OCc1ccccc1C(F)(F)F` gave an inhibition of 0.11%. `Cc1ccc(O)cc1Nc1ccnc2cc(-c3ccccn3)ccc12` gave an inhibition of -1.06%. `CCc1nn2ncccc2c1-c1ccnc(NC2CC2)n1` gave an inhibition of -2.87%. `CCn1cc(-c2ccnc3[nH]ccc23)c(-c2cccc(NC(=O)Nc3ccc(OCc4ccccc4)cc3)c2)n1` gave an inhibition of -1.38%. Compound `COc1cc2c(cc1Nc1nc(Nc3ccsc3C(N)=O)c3cc[nH]c3n1)N(C(=O)CN(C)C)CCC2(C)C` has an inhibition of 0.41%.
